Results published in PubChem BioAssay (NCATS).
Results filed as inconclusive are left out. Active and inactive are the calls of the source. Calls follow the shape of the dose curve; as a rule, active = well fitted cell-killing curve with a large enough effect; inconclusive = small, poorly fitted or top-dose-only effect, or effect the other way; inactive = flat fitted curve, though single readings scatter.

Legend:
Test in all cases: Primary qHTS to identify gynecologic anti-cancer compounds using libraries of approved drugs and bioactive compounds (AID 1345084); also: nearly all actives have a fitted effect of over 55% in size
[1] = system: C33A; settings: Gynecologic cancer cell panel viability, ATPlite luminescence, 48 h; series mostly up to 57.5 µM
In short: (§1)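 Cells, 1,000 per well, were allowed to settle for 16 h at 37 C before compound addition. Five concentrations were tested for 48 h, and viability was read by ATPlite luminescence after 15 min at room temperature.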

[2] = system: CAOV3; settings: Gynecologic cancer cell panel viability, ATPlite luminescence, 48 h; series mostly up to 57.5 µM
In short: as §1

[3] = system: CASKI; settings: Gynecologic cancer cell panel viability, ATPlite luminescence, 48 h; series mostly up to 57.5 µM
In short: as §1

[4] = system: Es-2; settings: Gynecologic cancer cell panel viability, ATPlite luminescence, 48 h; series mostly up to 57.5 µM
In short: as §1

[5] = system: HeLa; settings: Gynecologic cancer cell panel viability, ATPlite luminescence, 48 h; series mostly up to 57.5 µM
In short: as §1

[6] = system: Hek293T; settings: Gynecologic cancer cell panel viability, ATPlite luminescence, 48 h, control line for the selectivity index; series mostly up to 57.5 µM
In short: as §1

[7] = system: JEG-3; settings: Gynecologic cancer cell panel viability, ATPlite luminescence, 48 h; series mostly up to 57.5 µM
In short: as §1

[8] = system: OV90; settings: Gynecologic cancer cell panel viability, ATPlite luminescence, 48 h; series mostly up to 57.5 µM
In short: as §1

[9] = system: PA-1; settings: Gynecologic cancer cell panel viability, ATPlite luminescence, 48 h; series mostly up to 57.5 µM
In short: as §1

[10] = system: SKOV3; settings: Gynecologic cancer cell panel viability, ATPlite luminescence, 48 h; series mostly up to 57.5 µM
In short: as §1

[11] = system: Tov-21-G; settings: Gynecologic cancer cell panel viability, ATPlite luminescence, 48 h; series mostly up to 57.5 µM
In short: as §1

[12] = system: Tov112D; settings: Gynecologic cancer cell panel viability, ATPlite luminescence, 48 h; series mostly up to 57.5 µM
In short: as §1
% is scaled to controls: 0 for no effect and ±100 for the full control effect.

C=C1C[C@]23C[C@H]1CC[C@H]2[C@@]1(C)CCC[C@@]2(C)C(=O)O[C@@H]([C@@H]3O)[C@@H]12
inactive: Potency [1] | Potency [2] | Potency [3] | Potency [4] | Potency [5] | Potency [6] | Potency [7] | Potency [8] | Potency [9] | Potency [10] | Potency [11] | Potency [12]

COc1ccc(-c2c(-c3cc(C(=O)O)ccn3)ncn2C)cc1
inactive: Potency [1] | Potency [2] | Potency [3] | Potency [4] | Potency [5] | Potency [6] | Potency [7] | Potency [8] | Potency [9] | Potency [10] | Potency [11] | Potency [12]

COC(=O)CCSCc1ccc(-c2onc(C)c2NC(=O)OC(C)c2ccccc2Cl)cc1 (stereo not drawn)
inactive: Potency [1] | Potency [2] | Potency [3] | Potency [4] | Potency [5] | Potency [6] | Potency [7] | Potency [8] | Potency [9] | Potency [10] | Potency [11] | Potency [12]

C[C@@H]1O[C@@H](O[C@H]2[C@H](OC(=O)[C@]34CCC(C)(C)C[C@H]3C3=CCC5[C@@]6(C)C[C@H](O)[C@H](O[C@@H]7O[C@H](CO)[C@@H](O)[C@H](O)[C@H]7O)[C@@](C)(CO)C6[C@H](O)C[C@@]5(C)[C@]3(C)C[C@H]4O)OC[C@H](O)[C@@H]2O)[C@H](O)[C@H](O)[C@H]1O[C@@H]1OC[C@@H](O)[C@H](O[C@H]2OC[C@](O)(CO)[C@H]2O)[C@H]1O (stereo partly drawn)
inactive: activity change, negative = cytotoxicity [1] 6.39% [at 6.55 µM] | activity change, negative = cytotoxicity [2] 27.3% [at 6.55 µM] | activity change, negative = cytotoxicity [3] -4.03% [at 6.55 µM] | activity change, negative = cytotoxicity [4] 1.52% [at 6.55 µM] | activity change, negative = cytotoxicity [5] 19.6% [at 6.55 µM] | activity change, negative = cytotoxicity [6] -3.35% [at 6.55 µM] | activity change, negative = cytotoxicity [7] 13.7% [at 6.55 µM] | activity change, negative = cytotoxicity [8] -6.86% [at 6.55 µM] | activity change, negative = cytotoxicity [9] 24.7% [at 6.55 µM] | activity change, negative = cytotoxicity [10] 19.1% [at 6.55 µM] | activity change, negative = cytotoxicity [11] 8.26% [at 6.55 µM] | activity change, negative = cytotoxicity [12] 8.3% [at 6.55 µM]

C/C(=C\CC[C@@H](C)[C@H]1CC(O)[C@@]2(C)C3CC[C@H]4C(C)(C)[C@@H](OC5OCC(O)C(O)C5OC5OC(CO)C(O)C(O)C5O)CC[C@@]45C[C@@]35CC(O)[C@]12C)C(=O)O (stereo partly drawn)
inactive: Potency [1] | Potency [2] | Potency [3] | Potency [4] | Potency [5] | Potency [6] | Potency [7] | Potency [8] | Potency [9] | Potency [10] | Potency [11] | Potency [12]

Nc1ncnc2c1ncn2CCNCCCCCO
inactive: Potency [1] | Potency [2] | Potency [3] | Potency [4] | Potency [5] | Potency [6] | Potency [7] | Potency [8] | Potency [9] | Potency [10] | Potency [11] | Potency [12]

Cc1ccc(F)cc1C(=O)Nc1ccc(C(=O)N2Cc3cccn3Cc3ccccc32)c(Cl)c1
inactive: Potency [1] | Potency [2] | Potency [3] | Potency [4] | Potency [5] | Potency [6] | Potency [7] | Potency [8] | Potency [9] | Potency [10] | Potency [11] | Potency [12]

C=C(C)C1CC[C@]2(C(=O)O)CC[C@]3(C(=O)O)[C@H](CCC4[C@@]5(C)CC[C@H](O)C(C)(C)C5CC[C@]43C)C12 (stereo partly drawn)
inactive: Potency [1] | Potency [2] | Potency [3] | Potency [4] | Potency [5] | Potency [6] | Potency [7] | Potency [8] | Potency [9] | Potency [10] | Potency [11] | Potency [12]

CC(=O)/C=C/[C@H]1[C@](C)(O)[C@@H](O)[C@H](OC(C)=O)C2C(C)(C)CCC[C@@]21C (stereo partly drawn)
inactive: Potency [1] | Potency [2] | Potency [3] | Potency [4] | Potency [5] | Potency [6] | Potency [7] | Potency [8] | Potency [9] | Potency [10] | Potency [11] | Potency [12]

O=c1[nH]ccc2cc(OC3CCNCC3)ccc12
inactive: Potency [1] | Potency [2] | Potency [3] | Potency [4] | Potency [5] | Potency [6] | Potency [7] | Potency [8] | Potency [9] | Potency [10] | Potency [11] | Potency [12]

C[C@H]1O[C@@H](O[C@H]2CC[C@@]3(C)C(CC[C@]4(C)C3CC=C3C5CC(C)(C)CC[C@]5(C(=O)O)CC[C@]34C(=O)O)C2(C)C)[C@H](O)[C@@H](O)[C@@H]1O (stereo partly drawn)
inactive: Potency [1] | Potency [2] | Potency [3] | Potency [4] | Potency [5] | Potency [6] | Potency [7] | Potency [8] | Potency [9] | Potency [10] | Potency [11] | Potency [12]

C=C1C[C@]23C[C@H]1CC[C@H]2[C@]1(C)CCC[C@@](C)(C(=O)O)[C@H]1[C@@H]3C(=O)O
inactive: Potency [1] | Potency [2] | Potency [3] | Potency [4] | Potency [5] | Potency [6] | Potency [7] | Potency [8] | Potency [9] | Potency [10] | Potency [11] | Potency [12]

Cn1nc(C(C)(C)C)cc1C(=O)NC(Cc1cccc(Cl)c1)C(=O)NCC#N (stereo not drawn)
inactive: Potency [1] | Potency [2] | Potency [3] | Potency [4] | Potency [5] | Potency [6] | Potency [7] | Potency [8] | Potency [9] | Potency [10] | Potency [11] | Potency [12]

COc1ccc(-c2ccc(-c3cn(C(=O)N4CCCCC4c4ccccc4)nn3)cc2)cc1 (stereo not drawn)
inactive: Potency [1] | Potency [2] | Potency [3] | Potency [4] | Potency [5] | Potency [6] | Potency [7] | Potency [8] | Potency [9] | Potency [10] | Potency [11] | Potency [12]
